In PubChem BioAssay (NCI):
Where “and” joins values, the source holds several entries; their conditions need not be identical. Identical values can stand only once. About 79,000 compounds went through this panel and 15% of them were active in at least one assay; those are over-represented in the sample as a whole. Some structures have more than one record in an assay (separate samples or runs), and their calls can disagree. Calls of active or inactive are those of the source. No stated cut-off is given here; in the data, active means growth inhibition above about 70%; inactive means the rest.

Key:
[1] = NCI Yeast Anticancer Drug Screen. Data for the rad52 strain (AID 147);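 further: 0% = growth of vehicle-treated control cultures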; settings: S. cerevisiae rad52 mutant growth inhibition, stronger effect = higher value
In short: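 Here a repair-compromised yeast strain receives each compound; its growth is then quantified and normalised to vehicle-only controls.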

[2] = NCI Yeast Anticancer Drug Screen. Data for the wt1 strain (AID 149);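 further: 0% = growth of vehicle-treated wt1 cultures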; settings: S. cerevisiae wt1 strain (SPY 50644) growth inhibition, stronger effect = higher value
In short: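 Vehicle-normalised growth inhibition; strain wt1; compound exposure.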

[3] = NCI Yeast Anticancer Drug Screen. Data for the rad50EPP+ strain (AID 151);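 further: 0% = growth of vehicle-treated control cultures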; settings: S. cerevisiae rad50 mutant strain, stronger effect = higher value
In short: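 Read-out is yeast growth inhibition relative to vehicle; cells used were the rad50EPP+ strain.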

[4] = NCI Yeast Anticancer Drug Screen. Data for the rad50 strain (AID 155);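 further: 0% = growth of vehicle-only cultures of the same strain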; settings: S. cerevisiae rad50 strain growth inhibition, stronger effect = higher value
In short: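 A DNA repair-deficient yeast mutant serves as the test organism; compound-induced growth inhibition is calculated against vehicle-treated cells.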

[5] = NCI Yeast Anticancer Drug Screen. Data for the mec2-1 strain (AID 157); settings: S. cerevisiae mec2-1 strain, stronger effect = higher value
In short: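 Using mec2-1 yeast: add compound, measure growth, express inhibition versus vehicle-treated cultures.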

[6] = NCI Yeast Anticancer Drug Screen. Data for the rad14 strain (AID 159);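 further: 0% = growth of vehicle-treated control cultures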; settings: S. cerevisiae rad14 strain growth inhibition, stronger effect = higher value
In short: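 Vehicle-treated cultures served as the baseline for growth inhibition of a DNA repair-mutant yeast strain exposed to each compound.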

[7] = NCI Yeast Anticancer Drug Screen. Data for the sgs1 mgt1 strain (AID 161);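 further: 0% = growth of cultures given vehicle only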; settings: S. cerevisiae sgs1 mgt1 strain, stronger effect = higher value
In short: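 Growth of a repair-deficient yeast mutant was monitored after compound treatment and expressed as inhibition relative to vehicle-treated cultures.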

[8] = NCI Yeast Anticancer Drug Screen. Data for the CLN2oe strain (AID 163);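 further: 0% = growth of vehicle-only control cultures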; settings: S. cerevisiae CLN2oe strain, stronger effect = higher value
In short: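 Whole-cell yeast growth assay. A strain engineered for altered cell-cycle control received compound, and inhibition relative to vehicle-treated cultures was recorded.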

[9] = NCI Yeast Anticancer Drug Screen. Data for the cln2 rad14 strain (AID 165);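 further: 0% = growth equal to vehicle treated cultures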; settings: S. cerevisiae cln2 rad14 strain, stronger effect = higher value
In short: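 Yeast strain cln2 rad14, bearing defects in cell cycle control and DNA repair, serves as the test system; values reflect growth inhibition compared with vehicle.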

[10] = NCI Yeast Anticancer Drug Screen. Data for the bub3 strain (AID 167); settings: S. cerevisiae bub3 mutant strain, stronger effect = higher value
In short: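 Inhibition values come from growth of compound-treated mutant yeast normalised to vehicle-treated controls.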

[11] = NCI Yeast Anticancer Drug Screen. Data for the wt2 strain (AID 169);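 further: 0% = growth of vehicle-treated yeast cultures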; settings: S. cerevisiae wt2 strain growth inhibition, stronger effect = higher value
In short: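 Treated yeast vs. vehicle-treated yeast: growth inhibition determined.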

[12] = NCI Yeast Anticancer Drug Screen. Data for the mlh1 strain (AID 171);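 further: 0% = growth of vehicle-treated control cultures of the same strain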; settings: S. cerevisiae mlh1 strain growth inhibition, stronger effect = higher value
In short: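 A yeast strain with a defined genetic lesion serves as the test organism. Cultures receive compound or vehicle, and growth is measured.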

[13] = NCI Yeast Anticancer Drug Screen. Data for the sgs1 strain (AID 173);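 further: 0% = growth of vehicle-only control cultures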; settings: S. cerevisiae sgs1 mutant, stronger effect = higher value
In short: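 A genetically defined yeast mutant is incubated with the test compound, and its growth is compared to that of the same strain given vehicle.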

[14] = NCI Yeast Anticancer Drug Screen. Data for the mlh1 rad18 strain (AID 175); settings: S. cerevisiae mlh1 rad18 strain growth inhibition, stronger effect = higher value
In short: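 Steps: expose repair-defective yeast to compound; measure growth; express inhibition against vehicle-treated controls.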

[15] = NCI Yeast Anticancer Drug Screen. Data for the rad18 strain (AID 177); settings: S. cerevisiae rad18 mutant growth inhibition, stronger effect = higher value
In short: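 Measured value is growth inhibition of a yeast strain bearing a DNA repair alteration, referenced to vehicle-treated cells.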

[16] = at 5.0 µM (retest, dose inferred, filed as 0.5)
[17] = at 50.0 µM (retest, dose inferred, filed as 5.0)

In the case of `CN(C)c1ccc(/C=C/c2ccnc3ccccc23)cc1N`, the growth inhibition ([1]; at 1.2 µM) is reported as -6% (inactive), the growth inhibition ([1]; at 3.7 µM) is reported as -8% (inactive) and the growth inhibition ([1]; at 11.0 µM) is reported as -10% (inactive). For the same compound, the growth inhibition ([1]; at 33.0 µM) was -5% (inactive), the growth inhibition ([1]; at 100.0 µM) was 5% (inactive) and the growth inhibition ([2]; at 1.2 µM) was -2% (inactive). The growth inhibition ([2]; at 3.7 µM) was -4% (inactive), the growth inhibition ([2]; at 11.0 µM) was -9% (inactive) and the growth inhibition ([2]; at 33.0 µM) was -15% (inactive). The growth inhibition ([2]; at 100.0 µM) was -7% (inactive), the growth inhibition ([3]; at 1.2 µM) was -7% (inactive) and the growth inhibition ([3]; at 3.7 µM) was -4% (inactive). For the same compound, the growth inhibition ([3]; at 11.0 µM) was 5% (inactive), the growth inhibition ([3]; at 33.0 µM) was 29% (inactive) and the growth inhibition ([3]; at 100.0 µM) was 56% (inactive). The growth inhibition ([4]; at 1.2 µM) was -5% (inactive), the growth inhibition ([4]; at 3.7 µM) was -10% (inactive) and the growth inhibition [4, 16] was -25% (inactive) and -10% (inactive). The growth inhibition ([4]; at 11.0 µM) was -13% (inactive), the growth inhibition ([4]; at 33.0 µM) was 5% (inactive) and the growth inhibition [4, 17] was -13% (inactive) and 77% (active). For the same compound, the growth inhibition ([4]; at 50.0 µM) was 2.85% (inactive) and -9.8% (inactive), the growth inhibition ([4]; at 100.0 µM) was 17% (inactive) and the growth inhibition ([5]; at 1.2 µM) was -6% (inactive). The growth inhibition ([5]; at 3.7 µM) was -6% (inactive), the growth inhibition [5, 16] was -1% (inactive) and 4% (inactive) and the growth inhibition ([5]; at 11.0 µM) was -7% (inactive). The growth inhibition ([5]; at 33.0 µM) was -4% (inactive), the growth inhibition [5, 17] was -6% (inactive) and 94% (active) and the growth inhibition ([5]; at 50.0 µM) was 32.1% (inactive) and -2.55% (inactive). For the same compound, the growth inhibition ([5]; at 100.0 µM) was 14% (inactive), the growth inhibition ([6]; at 1.2 µM) was -7% (inactive) and the growth inhibition ([6]; at 3.7 µM) was -7% (inactive). The growth inhibition ([6]; at 11.0 µM) was -8% (inactive), the growth inhibition ([6]; at 33.0 µM) was 3% (inactive) and the growth inhibition ([6]; at 100.0 µM) was 17% (inactive). For the same compound, the growth inhibition [7, 16] was -8% (inactive) and -6% (inactive), the growth inhibition [7, 17] was 43% (inactive) and 95% (active) and the growth inhibition ([7]; at 50.0 µM) was 64.8% (inactive) and 1.25% (inactive). The growth inhibition ([8]; at 1.2 µM) was -1% (inactive), the growth inhibition ([8]; at 3.7 µM) was -5% (inactive) and the growth inhibition ([8]; at 11.0 µM) was -19% (inactive). For the same compound, the growth inhibition ([8]; at 33.0 µM) was -16% (inactive), the growth inhibition ([8]; at 100.0 µM) was -4% (inactive) and the growth inhibition [9, 16] was -6% (inactive) and -8% (inactive). The growth inhibition [9, 17] was 7% (inactive) and 40% (inactive), the growth inhibition ([9]; at 50.0 µM) was -28.1% (inactive) and -22.4% (inactive) and the growth inhibition ([10]; at 1.2 µM) was -5% (inactive). The growth inhibition ([10]; at 3.7 µM) was -5% (inactive), the growth inhibition [10, 16] was 3% (inactive) and -7% (inactive) and the growth inhibition ([10]; at 11.0 µM) was -8% (inactive). For the same compound, the growth inhibition ([10]; at 33.0 µM) was -6% (inactive), the growth inhibition [10, 17] was 5% (inactive) and 89% (active) and the growth inhibition ([10]; at 50.0 µM) was 81.6% (active) and -6.75% (inactive). For the same compound, the growth inhibition ([10]; at 100.0 µM) was 20% (inactive), the growth inhibition ([11]; at 1.2 µM) was -5% (inactive) and the growth inhibition ([11]; at 3.7 µM) was -8% (inactive). For the same compound, the growth inhibition ([11]; at 11.0 µM) was -10% (inactive), the growth inhibition ([11]; at 33.0 µM) was 6% (inactive) and the growth inhibition ([11]; at 100.0 µM) was 52% (inactive). For the same compound, the growth inhibition ([12]; at 1.2 µM) was -3% (inactive), the growth inhibition ([12]; at 3.7 µM) was -3% (inactive) and the growth inhibition ([12]; at 11.0 µM) was -1% (inactive). The growth inhibition ([12]; at 33.0 µM) was 7% (inactive), the growth inhibition ([12]; at 100.0 µM) was 42% (inactive) and the growth inhibition ([13]; at 1.2 µM) was -3% (inactive). The growth inhibition ([13]; at 3.7 µM) was -2% (inactive), the growth inhibition ([13]; at 11.0 µM) was -3% (inactive) and the growth inhibition ([13]; at 33.0 µM) was 20% (inactive). The growth inhibition ([13]; at 100.0 µM) was 64% (inactive), the growth inhibition [14, 16] was -12% (inactive) and 5% (inactive) and the growth inhibition [14, 17] was 13% (inactive) and 97% (active). For the same compound, the growth inhibition ([14]; at 50.0 µM) was 81.8% (active) and 0.6% (inactive), the growth inhibition ([15]; at 1.2 µM) was -4% (inactive) and the growth inhibition ([15]; at 3.7 µM) was -3% (inactive). For the same compound, the growth inhibition ([15]; at 11.0 µM) was -8% (inactive), the growth inhibition ([15]; at 33.0 µM) was 11% (inactive) and the growth inhibition ([15]; at 100.0 µM) was 32% (inactive).
